Records with an inconclusive call do not appear. Calls of active or inactive are those of the source. Unless noted, calls follow the shape of the dose curve; as a rule, active = well fitted curve in the direction sought with a large enough effect; inconclusive = small, poorly fitted or top-dose-only effect, or another doubt; inactive = no such curve, though single readings can be large; an effect the other way counts as inactive or inconclusive.

These results are taken from PubChem BioAssay (NCATS).

For assay [1], the target named is DNA repair nuclease/redox regulator APEX1 (Homo sapiens) (UniProt P27695). In words: qHTS Validation Assay for Inhibitors of the Human Apurinic/apyrimidinic Endonuclease 1 (APE1) (AID 1705;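 also: TAMRA fluorescence gain over two minutes as APE1 cuts a quenched THF abasic duplex; series mostly up to about 57 µM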). Put shortly:
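qHTS, 1536-well. APE1 + cpd 15 min RT → 50 nM TAMRA/BHQ-2 THF-abasic dsDNA substrate → kinetic fluorescence, 3 reads/60 s; delta(read3−read1) = reaction progress. No-enzyme buffer = negative control.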
(In general: Quantitative high-throughput screening tests each substance at several concentrations.)

Assay [2] in a line: Counterscreen for APE1 Inhibitors: Fluorescent Dye Displacement Validation Assay (AID 1707). Put shortly:
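Compounds are scored by their ability to displace Thiazole Orange (250 nM) from a 50 nM TAMRA-tagged duplex bearing a tetrahydrofuran abasic site. Buffer is 50 mM Tris-HCl pH7.5, 50mM NaCl, 2 mM MgCl2, 0.01% Tween-20.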
For orientation: The purpose of a counterscreen is to sort out artefacts and off-target activity.

Assay [3] in a line: qHTS for differential inhibitors of proliferation of Plasmodium falciparum line 3D7 (AID 1876). Also: potency is read from the fitted curve at half-maximal effect.
Assay [4] can be described thus: qHTS for differential inhibitors of proliferation of Plasmodium falciparum line D10 (AID 1877).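 Also: parasites grown with compound for 72 h before DNA staining.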 Also: potency is read from the fitted curve at half-maximal effect.
Assay [5] in a line: qHTS for differential inhibitors of proliferation of Plasmodium falciparum line HB3 (AID 1886).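 Also: parasites grown with compound for 72 h before SYBR Green readout.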 Also: potency is read from the fitted curve at half-maximal effect. The conditions noted are these: Potency: Plasmodium falciparum HB3 proliferation inhibition.
For assay [6], the target named is Ferritin light chain (Equus caballus) (UniProt P02791). In words: qHTS Validation Assay for Identification of Novel General Anesthetics (AID 2323). Also: series mostly up to about 77 µM. Put shortly: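 Fluorescence at 535 nm (excitation 380 nm) reported loss of 1-AMA binding to horse-spleen apoferritin (10 uM) in PBS with 50% saturated 1-aminoanthracene, after 10 min room-temperature incubation with compound; values from Hill fits of normalized response.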
Sequence of Ferritin light chain (Equus caballus) (P02791 2-175 limits assumed): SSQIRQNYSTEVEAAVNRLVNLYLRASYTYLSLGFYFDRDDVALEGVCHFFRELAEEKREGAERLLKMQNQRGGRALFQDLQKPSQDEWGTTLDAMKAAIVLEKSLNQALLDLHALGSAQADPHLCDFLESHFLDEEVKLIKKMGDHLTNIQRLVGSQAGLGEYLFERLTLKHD

In assay [7] the target is ATP-dependent DNA helicase Q1 (Homo sapiens) (UniProt P46063). In words: qHTS Validation Assay for Inhibitors of RecQ-Like Dna Helicase 1 (RECQ1) (AID 2353). Also: potency is read from the fitted curve at half-maximal effect. An outline of the steps:
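50 nM RECQ1T1 preincubated 15 min with compound in Tris pH 8.0 buffer with MgCl2, DTT, Tween-20 and 2.5 ug/ml poly(dI-dC); started with 200 nM TAMRA/BHQ-2 forked duplex and 2 mM ATP. Unwinding read as fluorescence (525/598 nm), two reads 2 h apart.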

The target in assay [8] is RecQ-like DNA helicase BLM (Homo sapiens) (UniProt P54132). In words: qHTS Validation Assay for Inhibitors of Bloom's syndrome helicase (BLM) (AID 2364). Also: potency is read from the fitted curve at half-maximal effect. Put shortly: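 50 nM BLM preincubated 15 min at room temperature with compound in pH 8.0 Tris buffer containing 2.5 ug/ml poly(dI-dC); started with 200 nM TAMRA/BHQ-2 forked duplex and 2 mM ATP (final). Unwinding read as TAMRA fluorescence increase, two reads 2 h apart.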
Sequence of RecQ-like DNA helicase BLM (Homo sapiens) (P54132 whole entry, looked up): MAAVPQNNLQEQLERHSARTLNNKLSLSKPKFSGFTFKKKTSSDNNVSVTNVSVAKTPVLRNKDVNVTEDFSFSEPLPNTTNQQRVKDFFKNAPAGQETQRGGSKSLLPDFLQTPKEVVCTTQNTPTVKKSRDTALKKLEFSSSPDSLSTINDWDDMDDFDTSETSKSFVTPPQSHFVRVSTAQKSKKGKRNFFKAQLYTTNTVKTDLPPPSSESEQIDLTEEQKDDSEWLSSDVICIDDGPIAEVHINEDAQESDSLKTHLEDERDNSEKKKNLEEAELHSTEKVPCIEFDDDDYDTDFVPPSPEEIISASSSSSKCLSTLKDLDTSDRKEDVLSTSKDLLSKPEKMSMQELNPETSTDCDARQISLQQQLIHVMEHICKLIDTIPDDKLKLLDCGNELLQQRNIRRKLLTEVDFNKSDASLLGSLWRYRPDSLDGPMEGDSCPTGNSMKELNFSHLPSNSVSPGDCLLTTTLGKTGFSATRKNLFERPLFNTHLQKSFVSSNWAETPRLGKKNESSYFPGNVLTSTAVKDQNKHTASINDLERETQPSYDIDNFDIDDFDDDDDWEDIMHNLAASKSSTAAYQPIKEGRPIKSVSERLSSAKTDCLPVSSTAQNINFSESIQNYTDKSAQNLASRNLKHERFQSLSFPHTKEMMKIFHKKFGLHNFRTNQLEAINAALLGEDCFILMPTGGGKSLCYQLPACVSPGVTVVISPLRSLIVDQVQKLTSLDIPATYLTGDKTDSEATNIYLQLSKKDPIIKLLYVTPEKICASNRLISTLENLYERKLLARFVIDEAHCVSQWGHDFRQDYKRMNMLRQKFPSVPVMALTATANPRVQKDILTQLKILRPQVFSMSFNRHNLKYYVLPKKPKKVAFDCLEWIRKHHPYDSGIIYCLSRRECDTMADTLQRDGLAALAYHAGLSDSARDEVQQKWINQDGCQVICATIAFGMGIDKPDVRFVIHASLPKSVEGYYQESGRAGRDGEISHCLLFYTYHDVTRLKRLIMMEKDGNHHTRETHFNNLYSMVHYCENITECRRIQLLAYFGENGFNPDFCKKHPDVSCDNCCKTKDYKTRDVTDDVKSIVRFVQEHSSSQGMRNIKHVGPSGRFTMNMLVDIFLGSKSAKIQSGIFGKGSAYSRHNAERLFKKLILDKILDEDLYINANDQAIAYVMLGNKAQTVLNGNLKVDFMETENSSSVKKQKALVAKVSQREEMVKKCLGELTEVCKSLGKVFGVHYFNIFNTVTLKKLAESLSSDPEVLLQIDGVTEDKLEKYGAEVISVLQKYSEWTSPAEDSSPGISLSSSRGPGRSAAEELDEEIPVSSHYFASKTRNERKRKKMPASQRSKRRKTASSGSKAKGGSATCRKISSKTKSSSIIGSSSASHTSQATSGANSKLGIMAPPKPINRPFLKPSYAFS

The nature of assay [9]: Cytometric Cell-Based qHTS for Inhibitors of the mTORC1 Signaling Pathway in MEF (Tsc2-/-, p53-/-) Cells (AID 2660).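 Also: percent of cells above a phospho-rpS6 to PI ratio cutoff in each well; series mostly up to about 38 µM.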 An outline of the steps: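 Immunofluorescence qHTS of rpS6 Ser235/236 phosphorylation: MEFs (Tsc2-/-, p53-/-) treated 24 h, 37 C, in DMEM + 10% FBS. Alexa-488 signal normalized to PI count, referenced to rapamycin (7.5 nM) and DMSO; PI cell number recorded for viability.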

Assay [10] in a line: High Content Imaging Cell-Based qHTS for Inhibitors of the mTORC1 Signaling Pathway in MEF (Tsc2-/-, p53-/-) Cells (AID 2666).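 Also: percent of cells scored positive for phospho-rpS6 Ser235/236 immunostaining by imaging.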 An outline of the steps:
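Phospho-rpS6 (Ser235/236) immunofluorescence, normalized and scored as % positive cells using rapamycin and DMSO controls, was read in empty-vector Tsc2-/-, p53-/- MEFs after 24 h compound exposure at 37 C; propidium iodide counted cells.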

The nature of assay [11]: High Content Imaging Cell-Based qHTS for Inhibitors of the mTORC1 Signaling Pathway in MEF Cells (AID 2667).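 Also: Tsc2-/- p53-/- MEFs stably re-expressing wild-type Tsc2 exposed 24 h; series mostly up to about 38 µM.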 An outline of the steps:
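WT MEFs (Tsc2-/-, p53-/- re-expressing Tsc2), in DMEM + 10% FBS, were treated with compound for 24 h at 37 C. Cells were then fixed and stained for phospho-rpS6 Ser235/236 with propidium iodide as cell count. Values are % positive cells, with thresholds set against rapamycin-treated cells.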

A short description of assay [12]: qHTS for differential inhibitors of proliferation of Plasmodium falciparum line Dd2 (AID 1882). Also: nearly all actives have a fitted effect of over 65% in size. Also: potency is read from the fitted curve at half-maximal effect. The following applies: Potency: Plasmodium falciparum Dd2 proliferation inhibition. Put shortly:
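SYBR Green I DNA fluorescence read-out, ex 485/em 535 nm. Signals were normalized to 0.29 uM artemisinin and DMSO wells, then corrected using vehicle-only plates flanking each stack. Parasite growth ran 72 h in erythrocytes before lysis.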

The nature of assay [13]: qHTS Assay for Modulators of Human Peripheral Myelin Protein 22 (PMP22) Expression/Activity (AID 1967; active = well fitted curve in the direction sought with a large enough effect in the signal ratio; the % refers to the signal ratio). Put shortly:
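Luminescence ratio of Pmp22 promoter-driven green luciferase to EF-alpha-driven red luciferase, in engineered mouse MSC80 Schwann cells, served as read-out. Compounds were incubated 24h; untreated cells defined 0% Activity; curves were classified by r2, magnitude and activity.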

Assay [14] is described as follows: qHTS for differential inhibitors of proliferation of Plasmodium falciparum line 7G8 (AID 1815).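 Also: parasite growth measured after three days of incubation.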 Also: potency is read from the fitted curve at half-maximal effect.
A short description of assay [15]: qHTS Assay for Identification of Small Molecule Inducers of Hypoxia Response (AID 2120; active = well fitted curve in the direction sought with a large enough effect in the signal ratio, with a control signal flat, not every such curve was filed as active; the % refers to the signal ratio). An outline of the steps:
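HRE-beta-lactamase reporter in CellSensor HRE-bla ME-180 cells, 2500 cells/well in Opti-MEM with 0.5% dialyzed FBS; compounds tested as titration series, 17 h at 37 degrees C. CCF4 substrate 2.5 h at room temperature; AC50 from 460/530 nm ratio.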

In assay [16] the target is Endonuclease 4 (Escherichia coli (strain K12)) (UniProt P0A6C1). In words: Counterscreen for APE1 Inhibitors: qHTS Validation Assay for Inhibitors of Endonuclease IV (AID 1708). Put shortly:
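Cleavage of a quenched abasic-site DNA duplex (50 nM, 5'-TAMRA, 3'-BHQ-2) by 2 nM enzyme is followed as fluorescence increase. Compounds are preincubated with enzyme 15 min at room temperature before substrate addition.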

The nature of assay [17]: qHTS for differential inhibitors of proliferation of Plasmodium falciparum line GB4 (AID 1816).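 Also: potency is read from the fitted curve at half-maximal effect; parasite growth measured after 72 h incubation.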 The following applies: Potency: Plasmodium falciparum GB4 proliferation inhibition.
Assay [18] is described as follows: qHTS for differential inhibitors of proliferation of Plasmodium falciparum line W2 (AID 1883).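 Also: potency is read from the fitted curve at half-maximal effect; parasites grown with compound for 72 h before lysis and staining.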 The conditions noted are these: Potency: Plasmodium falciparum W2 proliferation inhibition.

Sequence of ATP-dependent DNA helicase Q1 (Homo sapiens) (P46063 whole entry, looked up): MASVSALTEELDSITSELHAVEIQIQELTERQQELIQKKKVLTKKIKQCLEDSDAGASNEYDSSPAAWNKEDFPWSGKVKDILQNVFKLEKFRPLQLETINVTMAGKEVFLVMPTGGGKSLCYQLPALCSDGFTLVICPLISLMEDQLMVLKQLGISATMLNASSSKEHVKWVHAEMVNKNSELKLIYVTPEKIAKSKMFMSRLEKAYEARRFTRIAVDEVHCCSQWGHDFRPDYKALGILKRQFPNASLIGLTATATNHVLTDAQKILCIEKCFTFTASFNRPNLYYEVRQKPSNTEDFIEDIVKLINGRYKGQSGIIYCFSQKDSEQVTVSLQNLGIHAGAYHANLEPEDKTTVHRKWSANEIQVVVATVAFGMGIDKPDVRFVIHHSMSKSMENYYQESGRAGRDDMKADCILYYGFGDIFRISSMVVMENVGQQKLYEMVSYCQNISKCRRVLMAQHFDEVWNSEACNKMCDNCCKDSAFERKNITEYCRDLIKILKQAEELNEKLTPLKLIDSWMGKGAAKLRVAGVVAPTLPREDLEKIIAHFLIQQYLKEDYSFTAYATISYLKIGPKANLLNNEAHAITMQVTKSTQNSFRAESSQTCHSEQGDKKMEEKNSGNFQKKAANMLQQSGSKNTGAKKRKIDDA
Sequence of DNA repair nuclease/redox regulator APEX1 (Homo sapiens) (P27695 whole entry, looked up): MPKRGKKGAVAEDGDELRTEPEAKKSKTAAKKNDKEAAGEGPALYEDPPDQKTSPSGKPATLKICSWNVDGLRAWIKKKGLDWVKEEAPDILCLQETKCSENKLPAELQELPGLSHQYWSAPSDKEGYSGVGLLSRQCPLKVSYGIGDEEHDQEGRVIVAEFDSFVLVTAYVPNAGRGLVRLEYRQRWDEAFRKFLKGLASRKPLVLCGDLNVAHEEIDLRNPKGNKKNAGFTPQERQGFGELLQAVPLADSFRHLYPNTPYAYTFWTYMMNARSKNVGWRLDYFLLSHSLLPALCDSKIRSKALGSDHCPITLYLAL

`NCCNC(=O)c1ncsc1-c1cccc(F)c1`: the Potency entry in assay [1], in assay [2], in assay [3], in assay [4], in assay [5] and in [6] was “inactive” each time. Besides, the Potency result in assay [7], in assay [8], in [10] and in assay [11] was “inactive” throughout. Further, in [9], the molecule was called inactive.

On to `Oc1ccccc1O`, for which the Potency entry in assay [2], in assay [6], in [7] and in assay [10] was “inactive” in each case.

Take `C=C[C@@H]1CN2CC[C@@H]1C[C@H]2[C@H](O)c1ccnc2ccc(OC)cc12`: the Potency result in [1], in assay [2], in assay [6], in assay [7], in assay [8] and in assay [10] was “inactive” throughout. Besides, the Potency result in assay [11] was “inactive”. For the same molecule, in assay [12], the Potency is 316 nM (active). The molecule was called inactive in [9].

As for `NO`, the Potency result in [2], in assay [12], in assay [6], in assay [7], in [8] and in assay [10] was “inactive” in each case. In assay [11], the Potency result is “inactive”. Moreover, the molecule was called inactive in assay [13] and in assay [9].

`CCCCCCCCCCCCCCCC(=O)NCC(COP(=O)([O-])OCC[N+](C)(C)C)OCC` (stereo not given): the Potency entry in assay [1], in assay [14], in [3], in [4], in assay [12] and in assay [5] was “inactive” each time. Moreover, the Potency result in [7], in assay [10] and in [11] was “inactive” in each case. Moreover, the result in assay [13] and in assay [9] was inactive.

`CCCOC(=O)c1ccc(O)cc1`: in [15], the result was inactive.

Take `N#C/C(=C\c1ccc(O)c(O)c1)C(=O)NCCCc1ccccc1`: the Potency entry in assay [1], in assay [16], in [7] and in assay [10] was “inactive” in each case. For the same molecule, the Potency in assay [14] is 8.91 µM (active); in assay [17], 14.1 µM (active); in assay [4], 11.2 µM (active); in assay [18], 7.08 µM (active); in [5], 12.6 µM (active). Moreover, the outcome in [9] was inactive.

On to `CN(C)c1ccc(/C=C2\C(=O)Nc3ccccc32)cc1`, for which the Potency entry in [1], in assay [7] and in assay [10] was “inactive” each time. Also, the Potency was 8.91 µM (active) in assay [14], 12.6 µM (active) in [17], 12.6 µM (active) in assay [18] and 10 µM (active) in [5]. Further, the call in [9] was inactive.

As for `CC(C)NC[C@H](O)COc1cccc2[nH]ccc12`, the Potency result in assay [1], in assay [2], in assay [6], in assay [7], in assay [10] and in [11] was “inactive” each time. The call in [9] was inactive.

With `Nc1ccc(O)c(C(=O)O)c1`, in assay [15], the call was inactive.

`O=C(O)c1cc(O)c(O)c(O)c1`: the call in assay [15] was inactive.

As to `O=C1CN(/N=C/c2ccc([N+](=O)[O-])o2)C(=O)N1`, the call in assay [15] was inactive.

For the molecule `C#C[C@]1(O)CC[C@H]2[C@@H]3CCc4cc(O)ccc4[C@H]3CC[C@@]21C`, in [15], the call was inactive.

As for `N#C/C(=C\c1c[nH]c2ccccc12)C(=O)c1ccc(O)c(O)c1`, the Potency entry in [1], in [10] and in assay [11] was “inactive” each time. In addition, the Potency in [17] is 12.6 µM (active); in assay [3] it was 12.6 µM (active); in assay [4], 15.8 µM (active); in assay [18], 8.91 µM (active); in assay [5], 12.6 µM (active); in assay [7], 8.91 µM (active). In addition, in [8], the Potency is 11.2 µM (active). The molecule was called inactive in [9].

Regarding `NCCCS(=O)(=O)O`, the Potency entry in assay [1], in assay [2], in assay [6], in assay [7], in assay [8] and in assay [10] was “inactive” in each case. In addition, the Potency result in [11] is “inactive”. Besides, the Potency in assay [18] was 11.2 µM (active). The molecule was called inactive in assay [9].

Turning to `O=C(/C=C/c1ccc(O)c(O)c1)OCCc1ccccc1`, the Potency result in assay [1], in [16], in assay [6], in assay [7] and in assay [10] was “inactive” throughout. The Potency in assay [14] was 6.31 µM (active); in assay [17], 5.01 µM (active); in assay [3], 10 µM (active); in [4], 12.6 µM (active); in assay [18], 5.01 µM (active); in assay [5], 10 µM (active).

As for `O=C(O)/C=C\C(=O)O`, the result in assay [15] was inactive.

Consider `CC[C@@H](C)[C@H]1O[C@]2(CC[C@@H]1C)C[C@@H]1C[C@@H](C/C=C(\C)[C@@H](O[C@H]3C[C@H](OC)[C@@H](O[C@H]4C[C@H](OC)[C@@H](O)[C@H](C)O4)[C@H](C)O3)[C@@H](C)/C=C/C=C3\CO[C@@H]4[C@H](O)C(C)=C[C@@H](C(=O)O1)[C@]34O)O2`, for which the Potency result in assay [2] and in assay [7] was “inactive” in each case. Further, the Potency in assay [14] was 2 µM (active); in assay [17], 1.12 µM (active); in assay [3] it was 0.794 µM (active); in assay [4] it was 2.51 µM (active); in assay [12], 1780 nM (active); in [18], 1 µM (active). The Potency in [5] is 1.12 µM (active).

With `Ic1ccc(N2CCN(Cc3c[nH]c4ncccc34)CC2)cc1`, the Potency result in assay [1], in assay [2], in assay [12], in [6], in [7] and in assay [10] was “inactive” in each case. In [11], the Potency entry was “inactive”. Moreover, the Potency was 2.51 µM (active) in [18] and 11.2 µM (active) in [5]. Besides, the molecule was called inactive in assay [9].
